From PubChem BioAssay
Activity calls are given as the source filed them.

Assays:
[1] = tested on: Human papillomavirus type 1a protein E7 (residues 44-93); assay: HPV1a E7 fragment binders on microarrays, primary screen, biochemical, small-molecule microarray, residues 44-93, 635 nm fluorescence (AID 1108); conditions: small-molecule microarray binding, fluorescence 635 nm; higher = more signal;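 also: E7 fragment applied at 1 µg/mL in TBST for 1 h at 4 C; score combines spot fluorescence with its signal to noise ratio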
[2] = modulators of HCV replicon luciferase signal, primary screen, HCV replication inhibitor project, Huh7 cells, luciferase reporter (AID 1109); conditions: 48 h, higher = more signal;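 also: huh7 hepatoma cells harbouring a luciferase neomycin HCV replicon reporter; luciferase luminescence as measure of HCV replicon replication; test concentration not given here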
[3] = target: Left-right determination factor 2 (Homo sapiens) (UniProt O00292); assay: LEFTY2 binders on small-molecule microarrays, primary screen, biochemical, small-molecule microarray, 635 nm fluorescence scan (AID 1110); conditions: LEFTY2 binding, higher = more signal
Left-right determination factor 2 (Homo sapiens), sequence (O00292 whole entry, looked up): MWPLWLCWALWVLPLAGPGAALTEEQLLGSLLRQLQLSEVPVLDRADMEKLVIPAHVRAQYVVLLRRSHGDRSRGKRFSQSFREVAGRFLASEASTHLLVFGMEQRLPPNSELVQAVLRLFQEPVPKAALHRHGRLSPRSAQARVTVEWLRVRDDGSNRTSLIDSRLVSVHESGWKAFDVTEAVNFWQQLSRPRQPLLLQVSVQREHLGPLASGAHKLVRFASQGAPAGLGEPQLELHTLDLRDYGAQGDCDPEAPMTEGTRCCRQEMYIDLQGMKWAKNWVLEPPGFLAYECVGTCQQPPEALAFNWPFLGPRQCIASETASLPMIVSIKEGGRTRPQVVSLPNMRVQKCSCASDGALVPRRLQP

[4] = target: Calmodulin-1 (Homo sapiens) (UniProt P0DP23); assay: CALM1 binders on microarrays, EGTA buffer, profiling panel, biochemical, small-molecule microarray, Cy5-labelled CALM1 (AID 1111); conditions: Cy5-CALM1 binding fluorescence, higher = more signal;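 also: labelled calmodulin applied in Tris saline Tween buffer holding calcium plus EGTA and DTT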
[5] = target: Calmodulin-1 (Homo sapiens) (UniProt P0DP23); assay: calcium-bound CALM1 binders on microarrays, profiling panel, artefact control for SMM control-protein annotation, biochemical, small-molecule microarray, Cy5-labelled CALM1, plus calcium (AID 1112); conditions: Cy5-CALM1 binding fluorescence, higher = more signal;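 also: score merges spot fluorescence with signal to noise from triplicate slides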
[6] = small-molecule microarray binders of probe aWnt5a, primary screen, biochemical, biotinylated probe, 635/667 nm fluorescence (AID 1113); conditions: higher = more signal;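 also: score merges 667 nm fluorescence intensity with signal-to-noise per printed feature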
[7] = small-molecule microarray binders of probe aShh, primary screen, biochemical, biotinylated probe, 635/667 nm fluorescence (AID 1114); conditions: higher = more signal;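 also: probe is biotin-labelled aShh protein from a stem cell growth factor screen; measures binding of labelled protein to compounds printed on the slide; score merges feature fluorescence at 667 nm with signal-to-noise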
[8] = small-molecule microarray binders of probe aNog, primary screen, biochemical, biotinylated probe, 635/667 nm fluorescence (AID 1115); conditions: higher = more signal;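 also: probe is biotinylated aNog protein used at 0.15 µg/mL for 1 h at 4 C; z-score combines 667 nm fluorescence of each spot with its signal to noise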
[9] = target: Torsin-1A-interacting protein 1 (Homo sapiens) (UniProt Q5JTV8); assay: LAP1 binders from COS7 cell lysate, primary screen, small-molecule microarray, 635/667 nm fluorescence (AID 1116); conditions: COS7-hLAP1 lysate binding, 635 nm fluorescence, higher = more signal
Torsin-1A-interacting protein 1 (Homo sapiens), sequence (Q5JTV8 whole entry, looked up): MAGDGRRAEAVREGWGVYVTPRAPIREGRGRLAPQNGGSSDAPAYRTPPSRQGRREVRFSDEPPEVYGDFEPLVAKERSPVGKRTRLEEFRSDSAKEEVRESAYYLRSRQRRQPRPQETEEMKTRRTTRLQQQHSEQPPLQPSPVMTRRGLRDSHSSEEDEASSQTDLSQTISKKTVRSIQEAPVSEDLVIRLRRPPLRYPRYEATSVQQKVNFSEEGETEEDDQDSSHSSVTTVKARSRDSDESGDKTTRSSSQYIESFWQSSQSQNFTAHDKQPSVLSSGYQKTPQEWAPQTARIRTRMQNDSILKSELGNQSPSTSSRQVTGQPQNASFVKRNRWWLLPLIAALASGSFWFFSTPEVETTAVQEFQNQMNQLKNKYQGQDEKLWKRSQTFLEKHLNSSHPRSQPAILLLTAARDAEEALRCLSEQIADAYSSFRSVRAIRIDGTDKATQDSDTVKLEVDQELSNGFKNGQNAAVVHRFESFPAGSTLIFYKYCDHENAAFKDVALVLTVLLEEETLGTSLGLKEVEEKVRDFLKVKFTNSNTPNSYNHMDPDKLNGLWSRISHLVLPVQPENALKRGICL

[10] = target: Alpha-bungarotoxin (Bungarus multicinctus) (UniProt P60615); assay: alpha-bungarotoxin binders on microarray, profiling panel, artefact control for SMM control protein annotation, biochemical, small-molecule microarray, Alexa647 label, 635/667 nm fluorescence (AID 1117); conditions: alpha-BTX-A647 binding fluorescence, higher = more signal
Alpha-bungarotoxin (Bungarus multicinctus), sequence (P60615 whole entry, looked up): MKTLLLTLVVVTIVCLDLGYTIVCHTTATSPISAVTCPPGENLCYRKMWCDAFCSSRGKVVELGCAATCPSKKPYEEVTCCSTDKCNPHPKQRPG

[11] = target: Albumin (Bos taurus) (UniProt P02769); assay: bovine serum albumin binders on microarray, profiling panel, artefact control for SMM control protein annotation, biochemical, small-molecule microarray, Alexa647 label, 635/667 nm fluorescence (AID 1118); conditions: BSA-A647 binding, fluorescence 635 nm, higher = more signal;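 also: score merges 667 nm emission intensity and signal-to-noise per printed compound spot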
Albumin (Bos taurus), sequence (P02769 whole entry, looked up): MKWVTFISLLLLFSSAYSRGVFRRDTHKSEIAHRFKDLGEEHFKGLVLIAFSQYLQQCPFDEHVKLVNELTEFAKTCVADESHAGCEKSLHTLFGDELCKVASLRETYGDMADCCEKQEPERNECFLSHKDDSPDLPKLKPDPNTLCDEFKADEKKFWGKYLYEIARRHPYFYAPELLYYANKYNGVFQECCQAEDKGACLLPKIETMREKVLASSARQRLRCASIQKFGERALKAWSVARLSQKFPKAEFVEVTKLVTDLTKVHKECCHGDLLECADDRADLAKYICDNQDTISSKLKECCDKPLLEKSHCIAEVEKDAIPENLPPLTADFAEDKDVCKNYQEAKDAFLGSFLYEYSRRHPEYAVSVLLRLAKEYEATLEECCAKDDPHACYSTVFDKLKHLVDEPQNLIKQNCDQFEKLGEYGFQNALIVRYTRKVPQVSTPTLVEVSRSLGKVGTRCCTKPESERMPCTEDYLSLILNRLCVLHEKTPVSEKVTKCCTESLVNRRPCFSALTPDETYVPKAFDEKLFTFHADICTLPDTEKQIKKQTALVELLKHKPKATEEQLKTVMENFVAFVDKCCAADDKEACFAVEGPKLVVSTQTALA

[12] = small-molecule microarray binders of probe aXIP, primary screen, biochemical, NeuroSMM set, 635/667 nm fluorescence (AID 1119); conditions: higher = more signal, called active from +8 up or from −8 down;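 also: probe is the protein aXip251-270 applied at 1 µg/mL to compound-printed slides; binding of probe to printed compounds measured as 667 nm fluorescence plus signal to noise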
[13] = small-molecule binders of probe aNOTCH3, primary screen, biochemical, small-molecule microarray, 635/667 nm fluorescence (AID 1120); conditions: higher = more signal;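 also: probe is a biotin-tagged antibody raised against NOTCH3 rather than NOTCH3 protein; score merges spot fluorescence near 667 nm with spot signal to noise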
[14] = small-molecule binders of probe aNOTCH2, primary screen, biochemical, small-molecule microarray, 635/667 nm fluorescence (AID 1121); conditions: higher = more signal;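 also: score merges feature fluorescence read at 667 nm with its signal to noise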
[15] = target: Carbonic anhydrase 2 (Homo sapiens) (UniProt P00918); assay: CAII small-molecule binders, profiling panel, biochemical, small-molecule microarray, Alexa647-labelled CAII (AID 1122); conditions: CAII-A647 binding fluorescence, higher = more signal
[16] = COS7 lysate on small-molecule microarray, probe aHis, 635 nm (AID 1123); conditions: COS7 cell lysate, fluorescence, higher = more signal;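 also: z-score combines 667nm fluorescence intensity with signal-to-noise per printed compound spot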
[17] = compound binding in COS7 lysate, probe aLAP1, primary screen, cell lysate, small-molecule microarray (AID 1124); conditions: probe aLAP1, fluorescence, higher = more signal;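 also: lysate comes from COS7 cells expressing LAP1 and is applied at 0.3 µg/mL; score merges spot fluorescence near 667 nm with signal-to-noise over triplicate slides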
[18] = tested on: Sam68 (KHDRBS1); assay: Sam68 small-molecule binders, primary screen, biochemical, small-molecule microarray, 635 nm fluorescence (AID 1125); conditions: small-molecule microarray binding, higher = more signal;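 also: score merges 667 nm channel intensity with signal to noise over triplicate slides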
[19] = tested on: Chordin-like protein 2 (CHRDL2); assay: CHRDL2 small-molecule binders, primary screen, biochemical, small-molecule microarray, 635 nm fluorescence (AID 1126); conditions: small-molecule microarray binding, fluorescence 635 nm; higher = more signal;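 also: printed compound slides probed with Chrdl2 protein at 4 µg/mL for 1 h at 4 C; score merges 667 nm emission intensity with signal to noise over three replicate slides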
[20] = target: Concanavalin-A (Canavalia ensiformis) (UniProt P02866); assay: ConA small-molecule binders, primary screen, artefact control for SMM control protein annotation, biochemical, small-molecule microarray, Alexa647 label, 635 nm (AID 1127); conditions: ConA-A647 binding fluorescence, higher = more signal;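 also: z combines 667 nm emission intensity with signal-to-noise across three replicate slides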
Concanavalin-A (Canavalia ensiformis), sequence (P02866 whole entry, looked up): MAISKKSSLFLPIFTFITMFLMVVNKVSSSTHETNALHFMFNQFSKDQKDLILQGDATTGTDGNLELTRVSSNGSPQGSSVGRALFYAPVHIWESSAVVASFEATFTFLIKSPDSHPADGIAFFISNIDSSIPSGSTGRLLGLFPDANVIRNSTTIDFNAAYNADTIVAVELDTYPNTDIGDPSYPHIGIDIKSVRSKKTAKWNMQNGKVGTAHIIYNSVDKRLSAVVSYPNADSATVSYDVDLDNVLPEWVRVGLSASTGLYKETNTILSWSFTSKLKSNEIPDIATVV

Compound	composite z-score [1]	z-score [2]	composite z-score [3]	composite z-score [4]	composite z-score [5]	composite z-score [6]	composite z-score [7]	composite z-score [8]	composite z-score [9]	composite z-score [10]	composite z-score [11]	composite Z-score [12]	composite z-score [13]	composite z-score [14]	composite z-score [15]	composite z-score [16]	composite z-score [17]	composite z-score [18]	composite z-score [19]	composite z-score [20]
CO[C@@H]1COC(=O)CC=C[C@@H](C)[C@H](OC)COC(=O)CC=C[C@H]1C	-0.255	0.353	0.599	-0.888	-1.49	-0.24	0.0796	0.563	-0.176	-0.587	-0.978	0.413 (inactive)	-0.103	-0.169	-0.374	-0.168	-0.412	-0.345	1.48	-0.362
CCCC=C(CCC)[C@@H](NC(=O)c1ccccc1)c1ccccc1	0.0084	-0.12	-0.621	0.323	1.09	-0.0299	0.217	0.766	-0.439	-0.445	-0.399	0.108 (inactive)	0.0191	-0.0633	-0.247	0.341	0.139	-0.452	-0.768	-0.604
C=CCC(OC(C)=O)[C@@H]1[C@@H](N(Cc2ccc(-c3ccccc3)cc2)C(=O)c2ccc(-c3ccccc3)cc2)c2cc(OCCCO)ccc2N1C(=O)Cc1ccc(OC)cc1 (stereo not given in full)	0.273	-1.57	0.241	0.165	0.229	0.164	0.011	0.0921	-0.209	0.265	0.4	0.344 (inactive)	0.0065	-0.183	0.0703	0.0095	0.061	0.0768	-0.0682	0.411
CC(C)(C)OC(=O)CC[C@]1(C(=O)NCCN2CCOCC2)N=C(c2ccc(OCCCO)cc2)O[C@H]1c1ccccc1CN=[N+]=[N-]	0.309	-1.77	0.0415	1.12	0.608	-0.0944	0.0469	0.816	2.12	2.01	0.433	0.192 (inactive)	0.145	-0.057	0.865	2.05	0.663	1.32	-1.1	0.922
CCN1C(C)=C(C(=O)OC)[C@@H](c2ccccc2)N2C(=O)[C@@]3(C(=O)OC)O[C@@]12[C@@H]1C(=O)N(C)C(=O)[C@@H]13	-0.592	-0.0304	0.72	0.439	-0.686	-0.0882	-0.283	0.372	0.426	1.19	0.216	0.0523 (inactive)	0.19	-0.141	0.752	0.32	0.164	0.686	1.01	0.418
CCCC=C(CCC)[C@@H](NS(=O)(=O)c1cccc(C(F)(F)F)c1)c1ccc(C(=O)OC)cc1	1.19	-0.0175	-0.81	0.266	-0.385	1.12	1.06	2.97	0.209	0.398	-0.0532	0.136 (inactive)	1.7	1.06	0.169	0.455	0.134	0.601	-1.35	0.804
CO[C@@H]1COC(=O)[C@H](COCc2ccccc2)NC(=O)CC=C[C@@H](C)[C@H](OC)COC(=O)[C@H](COCc2ccccc2)NC(=O)CC=C[C@H]1C	-0.417	-0.0527	0.644	-0.409	-1.01	-0.0927	-0.0626	-0.349	-0.217	-0.774	-0.711	-0.14 (inactive)	-0.0063	-0.112	-0.319	0.107	-0.225	-0.136	1.1	-0.582
COCCCNC(=O)[C@@]1(Sc2ccc(C)cc2)CC(=O)N(Cc2cc(C(F)(F)F)cc(C(F)(F)F)c2)[C@@H]1c1ccc(CO)cc1I	-0.975	-1.22	-1.28	-0.0999	1.14	-0.147	0.267	0.942	0.339	-0.489	-0.306	0.297 (inactive)	-0.227	-0.133	0.85	0.57	-0.874	-0.955	-1.19	-0.82
C=CC[C@]1(C(=O)N2CCCCC2)N=C(c2ccc(OCCCO)cc2)O[C@H]1c1ccccc1N=[N+]=[N-]	0.796	-0.668	0.218	2.16	0.994	0.0327	0.195	-0.174	1.85	2.28	0.947	0.103 (inactive)	0.486	0.284	0.789	2.81	0.941	1.3	-0.154	1.13
COc1ccc([Si](C)(C)[C@@H]2[C@@H](CCO)O[C@]3(C(=O)N(Cc4ccc(NC(=O)[C@H](C)O)cc4)c4ccccc43)[C@H]2C)cc1	1.39	-5.23	0.0969	0.805	-0.0051	-0.12	-0.0626	0.0169	0.694	0.94	0.762	0.423 (inactive)	-0.0288	-0.127	0.348	1.42	-0.0561	1.32	-0.0817	1.08
CCC(=O)[C@]12O[C@@]3([C@@H]4C(=O)OCC[C@@H]41)N(CC)C(C)=C(C(=O)OC)[C@@H](c1ccccc1)N3C2=O	-0.933	-0.206	0.594	-0.42	-0.382	-0.147	0.227	-0.131	-0.303	0.175	-0.499	-0.302 (inactive)	-0.122	-0.157	0.828	-0.68	0.448	-0.516	0.841	-0.0306
